A short description of test [1]: qHTS assay for small molecule agonists of the p53 signaling pathway (AID 651631; calls by dose curve; note: nearly all actives have a fitted effect of over 15% in size; note: potency is the fitted concentration of half-maximal effect). In short, it runs like this:
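Read-out is beta-lactamase FRET fluorescence measured 2 h after substrate addition at room temperature, in HCT-116 cells with a p53 response element-driven reporter exposed to compounds for 16 h at 37 °C.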
(Quantitative high-throughput screening tests each substance at several concentrations.)

Test [2] in a line: qHTS assay for small molecule disruptors of the mitochondrial membrane potential - cell viability (AID 720634; calls by dose curve; note: nearly all actives have a fitted effect of over 20% in size; note: potency is the fitted concentration of half-maximal effect). In short, it runs like this: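 After overnight attachment at 37 C, HepG2 cells received compound or DMSO vehicle for 1 hr. Viability is then taken from ATP-driven luminescence following a 30 min room-temperature CellTiter-Glo step.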
Test [3] is described as follows: qHTS assay to test for compound auto fluorescence at 590 nm (red) in HepG2 cells (AID 720674). In short, it runs like this: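 1 hr compound incubation on HepG2 cells, 37 C, 5% CO2; plate read ex 540 nm / em 590 nm; intensities reported as Rose Bengal sodium equivalents.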
Test [4] in a line: qHTS assay to test for compound auto fluorescence at 535 nm (green) in HepG2 cells (AID 720675).
The nature of test [5]: qHTS assay to test for compound auto fluorescence at 460 nm (blue) in HEK293 cells (AID 720678). A digest of the protocol: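 Intrinsic compound fluorescence is recorded in live HEK293 cultures after overnight incubation at 37C, 5% CO2, using excitation 405 nm and emission 460 nm. Values are referenced to triamterene.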
Test [6] can be described thus: qHTS assay to test for compound auto fluorescence at 590 nm (red) in HEK293 cells (AID 720679). In short, it runs like this:
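Red autofluorescence, HEK293 cells: 2,000 cells/well; attach 4-5 hr 37C; add 23 nL cpd or DMSO; incubate o/n 37C 5% CO2; read Ex540/Em590; Rose Bengal sodium reference.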

Test [7] in a line: qHTS assay to test for compound auto fluorescence at 535 nm (green) in HEK293 cells (AID 720680).
Test [8] is described as follows: qHTS assay to test for compound auto fluorescence at 460 nm (blue) in HEK293 cell free culture (AID 720681). A digest of the protocol: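 Blue fluorescence (Ex 405/Em 460 nm, triamterene-equivalent) was read immediately after pin transfer of compound or DMSO into medium (DMEM, 10% FBS) without cells.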
Test [9] in a line: qHTS assay to test for compound auto fluorescence at 535 nm (green) in HEK293 cell free culture (AID 720682). In short, it runs like this: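 Fluorescein serves as the green reference fluorophore; each compound's intrinsic emission at 535 nm (excitation 485 nm) is reported as an equivalent amount of that dye, measured in serum-containing DMEM without cells.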
A short description of test [10]: qHTS assay to test for compound auto fluorescence at 590 nm (red) in HEK293 cell free culture (AID 720683). In short, it runs like this:
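Red-channel autofluorescence of compounds in culture medium (DMEM, 10% FBS), no cells, measured at 540/590 nm. Rose Bengal sodium is the reference fluorophore for equivalence.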

Test [11] in a line: qHTS assay to test for compound auto fluorescence at 590 nm (red) in HepG2 cell free culture (AID 720684). In short, it runs like this: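 Plate contents were MEM with 10% FBS plus test compound or DMSO, no cells. Fluorescence was recorded with 540 nm excitation and 590 nm emission.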
A short description of test [12]: qHTS assay to test for compound auto fluorescence at 535 nm (green) in HepG2 cell free culture (AID 720686).
Test [13] in a line: qHTS assay to test for compound auto fluorescence at 460 nm (blue) in HepG2 cells (AID 720687). In short, it runs like this: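 Blue-channel autofluorescence (Ex/Em 405/460 nm, triamterene-equivalent) was measured after 1 hr compound exposure at 37 C, 5% CO2. Cells were HepG2, plated overnight at 37 C in MEM plus 10% FBS.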
Test [14] addresses Glucocorticoid receptor (Homo sapiens) (UniProt P04150). Nature of the test: qHTS assay to identify small molecule agonists of the glucocorticoid receptor (GR) signaling pathway (AID 720691; active = well fitted activation curve with a large enough effect in the signal ratio in the repeat runs, not every such curve was filed as active; the % refers to the signal ratio). In short, it runs like this: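 Agonist mode in a HeLa line carrying a GRE-controlled beta-lactamase reporter. Compounds act for 18 h at 37 C before a 2 h room-temperature FRET substrate step and fluorescence reading.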

Test [15] in a line: qHTS assay for small molecules that induce genotoxicity in human embryonic kidney cells expressing luciferase-tagged ATAD5 (AID 651632). Note: nearly all actives have a fitted effect of over 15% in size. A digest of the protocol:
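Increased luciferase signal from ATAD5-tagged reporter cells indicates DNA-damage-driven ATAD5 induction. HEK293T cells are treated for 16 hr at 37C before detection with Amplite.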

Test [16] in a line: qHTS assay for small molecule agonists of the p53 signaling pathway - cell viability (AID 651633; calls by dose curve; note: nearly all actives have a fitted effect of over 30% in size; note: potency is the fitted concentration of half-maximal effect). In short, it runs like this:
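Viability counter-read: CellTiter-Glo luminescence (30 min, room temperature) in the same p53RE-bla plates. These plates had been exposed to compounds for 16 h at 37 C.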

Test [17] can be described thus: qHTS assay for small molecules that induce genotoxicity in human embryonic kidney cells expressing luciferase-tagged ATAD5 - cell viability (AID 651634; calls by dose curve; note: nearly all actives have a fitted effect of over 25% in size; note: potency is the fitted concentration of half-maximal effect). A digest of the protocol:
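Cytotoxicity counterscreen in HEK293T cells bearing an ATAD5-luciferase reporter: live-cell protease activity measured by CellTiter-Fluor fluorescence after 15.5 hr compound exposure.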

A short description of test [18]: qHTS assay for small molecule disruptors of the mitochondrial membrane potential (AID 720635). Note: potency is the fitted concentration of half-maximal effect. A digest of the protocol:
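Mitochondrial membrane potential tracked with Mito-MPS dye, red aggregates (ex 540/em 590 nm) against green monomers (ex 490/em 535 nm). Compound treatment 1 hr at 37C, dye 30 min in HepG2.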

Test [19] is described as follows: qHTS assay to test for compound auto fluorescence at 460 nm (blue) in HepG2 cell free culture (AID 720685). A digest of the protocol:
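Compound (23 nL) or DMSO pinned into cell-free MEM with 10% FBS; blue fluorescence read at 405/460 nm excitation/emission, expressed as auto-fluorescence equivalency to triamterene.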

In test [20] the target is Glucocorticoid receptor (Homo sapiens) (UniProt P04150). Nature of the test: qHTS assay to identify small molecule antagonists of the glucocorticoid receptor (GR) signaling pathway (AID 720692; active = well fitted inhibition curve with a large enough effect in the signal ratio in the repeat runs, not every such curve was filed as active; the % refers to the signal ratio; note: potency is the fitted concentration of half-maximal effect). A digest of the protocol: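 Cells plated, rested 4 h at 37 C/5% CO2; compounds in DMSO pin-transferred; dexamethasone added to 5 nM final; 18 h at 37 C; B/G FRET substrate added, 2 h room temperature; fluorescence measured.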

Values joined by “and” are separate entries in the source; they are usually repeats but may differ in a detail not shown here. Equal entries are not always repeated. Results filed as inconclusive are left out. Active and inactive are the calls of the source. Unless noted, calls come from the whole dose curve; as a rule, active = well fitted curve in the direction sought with a large enough effect in the repeat runs; inconclusive = weak or mixed curves; inactive = no such curve, though single readings can be large; an effect the other way counts as inactive or inconclusive.

Chain of Glucocorticoid receptor (Homo sapiens) (P04150 whole entry, looked up): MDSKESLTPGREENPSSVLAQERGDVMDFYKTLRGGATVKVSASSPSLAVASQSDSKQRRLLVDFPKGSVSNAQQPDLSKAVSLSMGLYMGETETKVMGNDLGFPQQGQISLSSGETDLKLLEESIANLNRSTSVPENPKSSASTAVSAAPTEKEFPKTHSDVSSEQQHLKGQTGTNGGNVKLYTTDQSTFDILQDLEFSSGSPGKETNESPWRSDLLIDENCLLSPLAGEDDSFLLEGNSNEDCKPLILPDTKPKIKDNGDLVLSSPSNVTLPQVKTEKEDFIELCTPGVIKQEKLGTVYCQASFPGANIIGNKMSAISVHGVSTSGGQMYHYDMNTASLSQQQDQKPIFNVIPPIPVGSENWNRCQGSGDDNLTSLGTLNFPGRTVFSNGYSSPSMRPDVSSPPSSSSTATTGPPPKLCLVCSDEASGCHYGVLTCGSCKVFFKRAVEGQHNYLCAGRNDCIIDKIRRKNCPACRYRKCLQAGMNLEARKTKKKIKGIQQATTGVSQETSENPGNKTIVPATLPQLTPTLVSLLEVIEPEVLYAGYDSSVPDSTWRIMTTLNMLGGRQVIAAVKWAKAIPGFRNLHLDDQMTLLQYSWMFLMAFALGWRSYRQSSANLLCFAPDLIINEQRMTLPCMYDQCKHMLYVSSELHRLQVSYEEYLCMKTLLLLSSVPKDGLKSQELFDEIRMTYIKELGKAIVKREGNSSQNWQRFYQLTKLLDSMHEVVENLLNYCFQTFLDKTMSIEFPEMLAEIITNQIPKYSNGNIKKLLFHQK

For the compound `CCOC(=O)CC(=O)CCl`, in [1], the Potency was 68.6 µM (active). Moreover, the Potency result in test [2], in test [5], in [8], in test [13] and in test [14] was “inactive” throughout. The compound was called inactive in test [3], in [4], in test [6], in test [7], in [9] and in [10]. The compound was called inactive in test [11] and in test [12].
Regarding `O=c1ssc(Cl)c1Cl`, the Potency result in test [15], in test [5], in test [8], in test [19], in test [13] and in test [14] was “inactive” in each case. For the same compound, the Potency in test [16] is 54.5 µM (active); in [17] it was 61.1 µM (active); in test [2], 61.1 µM (active); in test [18], 30.6 µM (active); in test [20], 43.6 µM (active). Further, the outcome in test [3], in test [4], in test [6], in [7], in test [9] and in test [10] was inactive. For the same compound, the call in test [11] and in [12] was inactive.
For `c1ccc(Nc2ccc3ccccc3c2)cc1`, the Potency result in test [15], in [16], in [17], in [5], in test [8] and in [19] was “inactive” throughout. In addition, the Potency result in [13], in test [14] and in [20] was “inactive” throughout. The Potency was 17.1 µM (active) in test [2]; 8.58 µM (active) and 13.7 µM (active) in [18]. Moreover, the outcome in test [3], in [4], in [6], in test [7], in [9] and in [10] was inactive. The outcome in test [11] and in test [12] was inactive.
`O=C1c2ccccc2C(=O)C1C(=O)C(c1ccccc1)c1ccc(Cl)cc1` (stereo unspecified): the Potency entry in test [15], in test [5], in test [8], in test [13] and in [14] was “inactive” in each case. For the same compound, the Potency in test [16] is 24.3 µM (active); in test [17], 3.06 µM (active); in [2] it was 61.1 µM (active); in test [18], 0.386 µM (active); in test [20], 12.3 µM (active). Further, the call in [3], in [4], in test [6], in test [7], in test [9] and in test [10] was inactive. In addition, the call in test [11] and in [12] was inactive.
With `Cc1cc(C)cc(OP(=O)(Oc2cc(C)cc(C)c2)Oc2cc(C)cc(C)c2)c1`, the Potency result in test [1], in test [15], in test [17], in test [5], in test [8] and in test [19] was “inactive” each time. Further, the Potency entry in [13] and in [14] was “inactive” each time. Moreover, in test [18], the Potency was 49.3 µM (active). For the same compound, the call in test [3], in test [4], in [6], in [7], in [10] and in test [11] was inactive. Besides, the compound was classed as inactive in [12].
Consider `O=C(CCl)C(Cl)Cl`, for which the Potency in [1] is 13.8 µM (active); in test [2] it was 49 µM (active); in test [18], 61.7 µM (active); in test [20], 35 µM (active). The Potency entry in test [15], in test [5], in test [19] and in test [13] was “inactive” in each case. The outcome in [3], in test [4], in test [6], in test [7], in [10] and in [11] was inactive. For the same compound, the call in test [12] was inactive.
On to `CCC(C)(C)C(=O)OC1=C(c2ccc(Cl)cc2Cl)C(=O)OC12CCCCC2`, for which the Potency in [1] is 7.7 µM (active); in test [16], 61.1 µM (active); in test [18], 9.69 µM (active). The outcome in [3], in test [4], in test [6], in test [7], in test [9] and in test [10] was inactive. The compound was classed as inactive in test [11] and in test [12]. For the same compound, the Potency entry in test [5], in test [19], in test [13] and in test [14] was “inactive” throughout.

The values are drawn from PubChem BioAssay (Tox21).
